Source: PubChem BioAssay (NCATS)
Results filed as inconclusive are left out. Values without a mark were called inactive. Active and inactive are the calls of the source. Calls come from the whole dose curve; as a rule, active = well fitted inhibition curve with a large enough effect; inconclusive = small, poorly fitted or top-dose-only effect; inactive = flat fitted curve, though single readings scatter.

Test system: KB-3-1
Assay: Cytotoxic Profiling of Annotated Libraries Using Quantitative High-Throughput Screening (AID 1296008); note: nearly all actives have a fitted effect of over 60% in size
Details: Five cell lines viability, CellTiter-Glo ATP luminescence, 48-72 h; max response: stronger effect = lower value
In short: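 Compounds were pin-transferred onto cells and incubated 48 or 72 hr at 37 degree Celsius, 95% humidity. CellTiter-Glo was added, plates sat 10 min at room temperature, then ATP-coupled luminescence was imaged as the viability read-out.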
% is set by controls: 0 for no effect and ±100 for the full control effect; potency is the fitted concentration of half-maximal effect.

Row | SMILES | max response | Potency
1 | O=C(O)CCC/C=C\C[C@@H]1[C@@H](/C=C/[C@@H](O)COc2cccc(C(F)(F)F)c2)[C@H](O)C[C@@H]1O | -14.2% | 
2 | CCCOC(=O)c1ccccc1O | -1.94% | 
3 | CCOC(=O)c1cc(-c2ccccc2)nc2ccc(C)cc12 | 3.5% | 
4 | Cn1cc(NC(=O)c2cc(NC(=O)c3cc(NC=O)cn3C)cn2C)cc1C(=O)NCCC(=N)N | 2.85% | 
5 | CC(C)=CCC/C(C)=C/C=C/C(C)=C/C=C/C(C)=C/C=C/C=C(C)/C=C/C=C(C)/C=C/C=C(\C)CCC=C(C)C | -16.3% | 
6 | COc1ccc2c(c1)OC(C)(C)C(c1ccccc1)C2c1ccc(OCCN2CCCC2)cc1 (stereo not drawn) | -26.5% | 
7 | Cn1c(=O)c2c(ncn2CCOC(=O)C(C)(C)Oc2ccc(Cl)cc2)n(C)c1=O | -10.9% | 
8 | CC(C)NCC(O)COc1ccccc1-n1cccc1 (stereo not drawn) | 24.4% | 
9 | CC(C)Cc1ccc([C@@H](C)C(=O)NS(C)(=O)=O)cc1 | 3.61% | 
10 | N=C(N)c1ccc(/C=C/c2ccc(C(=N)N)cc2O)cc1 | -19% | 
11 | CC(=O)Oc1cccc(C(=O)O)c1OC(C)=O | -11.2% | 
12 | CNC(=O)[C@H](Cc1c[nH]c2ccccc12)NC(=O)[C@@H](CC(=O)NO)CC(C)C | -8.09% | 
13 | c1ccc2c(c1)Sc1ccccc1N2CCN1CCCC1 | -12.7% | 
14 | C[C@H](N)C(=O)N[C@@H](C)P(=O)(O)O | -6.78% | 
15 | CC1=CC(=C(c2ccc(N)cc2)c2ccc(N)cc2)C=CC1=N |  | 10.3 µM (active)
16 | OCCOCCOCCO | -12.6% | 
17 | CCN(CC)C(=O)c1cccnc1 | -8.56% | 
18 | CNC(=O)c1c(I)c(C(=O)NCC(=O)Nc2c(I)c(C(=O)O)c(I)c(C(=O)NCCO)c2I)c(I)c(N(C)C(C)=O)c1I | 10% | 
19 | CCSc1ccc2c(c1)N(CCCN1CCN(C)CC1)c1ccccc1S2 | -2.13% | 
20 | O=C1NCCN1c1ncc([N+](=O)[O-])s1 | 1.83% | 
21 | O=c1n(CC2CO2)c(=O)n(CC2CO2)c(=O)n1CC1CO1 (stereo not drawn) | 23% | 
22 | Cc1cc(C(=O)NCCc2ccc(S(=O)(=O)NC(=O)NN3CCCCCC3)cc2)no1 | 8.89% | 
23 | COc1ccc(/C=N/NC(=O)c2ccncc2)c(C(=O)O)c1OC | -1.02% | 
